Source: PubChem BioAssay
Only some compounds are listed: those with a hit (about 3.1% of all), similar ones and a draw of the others.
ERAP1 HTS inh: inhibitors of human ERAP1 aminopeptidase; Q9NZ08; recombinant ERAP1, Leu-AMC fluorescence, 60 min; inhibition, % at 10.7 µM; 340,000 compounds, 0.15% hits;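 active = mean replicate inhibition of at least 30%, or all replicates individually reaching that 30% level; inactive = mean below 30% and not every replicate reaching it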;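 note: 0% = neutral control wells and 100% = L-leucinethiol positive control wells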
SIRT5 block: blocks human SIRT5 desuccinylation of peptide; Q9NXA8; Purified SirT5, succinyl-peptide AMC, trypsin-coupled fluorescence; inhibition, % at 15 µM; 330,000 compounds, 1.1% hits; in the data active = inhibition above about 15%
FGF22 binding: FGF22 (human) thermal shift binding; 340,000 compounds, 1.5% hits; recombinant FGF22 thermal shift, SYPRO orange fluorescence; percent of sucrose octasulfate shift, DMSO zero; Q9HCT0; activity (Tm shift, normalised), % at 9.99 µM;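 active = mean Tm shift, scaled 0 neutral to 100 positive control, at about 1.3% or above, every replicate too, limit read from the data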
Target sequence (Q9HCT0 whole entry, looked up): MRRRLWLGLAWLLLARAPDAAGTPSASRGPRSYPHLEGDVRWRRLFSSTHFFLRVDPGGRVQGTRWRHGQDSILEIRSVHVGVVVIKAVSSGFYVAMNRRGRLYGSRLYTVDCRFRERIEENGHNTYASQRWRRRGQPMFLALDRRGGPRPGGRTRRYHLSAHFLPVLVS
Casp6 inh: caspase-6 (human) enzyme inhibition. inhibition, % at 12.5 µM. 350,000 compounds, 0.53% hits. purified caspase-6, Z-VEID-R110 cleavage fluorescence. AID 686996;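 active = mean inhibition across replicates at least about 35%, with every replicate also reaching that limit, limit read from the data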;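 note: 0% = median of neutral control wells and 100% = no fluorescence left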
The depositor's hits bear a star; / = no result shown.

SMILES	ERAP1 HTS inh	SIRT5 block	FGF22 binding	Casp6 inh
CSC1=NSC2=NC(=O)/C(=C/c3coc4ccc(O)cc4c3=O)C(=N)N12	1	21*	/	40*
O=C(C[C@@H]1C=C[C@@H](NC(=O)c2cccc(F)c2)[C@H](CO)O1)Nc1nccs1	-4	3	0	1
C=CCn1c(SCC(=O)c2ccc(O)c(O)c2)nnc1-c1cccnc1	3	0	-1	61*
C[C@@H]1CCCCO[C@H](CN(C)Cc2ccncc2)[C@@H](C)CN([C@@H](C)CO)C(=O)c2cc(NC(=O)Nc3cccc4ccccc34)ccc2O1	0	2	0	2
Cc1ccc(-c2ccc3c(c2)O[C@@H](CN(C)C(=O)Nc2ccc(F)cc2)[C@@H](C)CN([C@H](C)CO)S3(=O)=O)cc1	0	4	1	0
COc1cccc(S(=O)(=O)Nc2ccc3c(c2)OC[C@@H](C)N(Cc2cc(F)ccc2F)C[C@@H](C)[C@H](OC)CN(C)C3=O)c1	0	20*	0	0
Cc1ccc(S(=O)(=O)N(CC(=O)Nc2ccccc2C(=O)O)c2ccccc2C)cc1	-9	-6	/	2
C[C@@H]1CN([C@H](C)CO)C(=O)c2cc(C#Cc3ccccc3F)cnc2O[C@@H]1CN(C)C(=O)C1CC1	0	-4	0	2
CCO[C@@H]1OC(C(=O)O)=C[C@H](C2CC2)[C@H]1CCCO	15	0	44*	1
Cc1ccc(-c2cnc3c(c2)C(=O)N([C@@H](C)CO)C[C@@H](C)[C@@H](CN(C)C(=O)Cc2ccccc2)O3)cc1	1	1	0	-2
Cc1ccc(S(=O)(=O)N(C)CC(=O)N2CCN(Cc3ccc4c(c3)OCO4)CC2)cc1	2	30*	0	8
COc1cccc(NC2=C(NCCO)C(=O)c3ccccc3C2=O)c1	1	1	/	10
CCOC(=O)[C@H]1[C@H]2COc3ccc(Cl)cc3[C@@H]2N2C(=O)CN(Cc3ccc(OC)cc3)C(=O)[C@@]12C	/	/	0	1
C[C@H]1CCCCO[C@@H](CN(C)C(=O)Nc2ccc3c(c2)OCO3)[C@@H](C)CN([C@@H](C)CO)C(=O)c2cc(NC(=O)Nc3ccccc3)ccc2O1	-1	2	0	-2
COc1ccc(CNC(=S)Nc2ccc(Br)cc2)cc1	-3	/	0	6
NC(=O)c1sc(=S)n(-c2ccc(Br)cc2)c1N	/	/	-1	1
O=C(CCCN1C(=O)/C(=C/c2ccccc2)SC1=S)Nc1ccc(C(=O)O)c(O)c1	15	46*	0	25
Cc1ccc(OCC(=O)Nc2sc3c(c2C#N)CC(C)(C)NC3(C)C)cc1	0	-6	43*	1
Fc1ccc(-c2nc3ccc(Cl)cn3c2Cc2ccsc2)cc1	-5	28*	0	9
CSc1ncnc2c1ncn2CCCN[C@H](C)c1cccc2ccccc12	-1	-1	0	0
CN=C(Nc1cc(C)nn1-c1ccccc1)c1ccccc1F	-2	16*	0	31
O=C(CN1CCOCC1)N1CC[C@H]2[C@H](CO)Nc3ccc(-c4ccc(F)cc4)cc3[C@H]21	-3	34*	0	3
CSc1ncccc1C(=O)NCC1CCCCC1	/	/	0	2
COC(=O)C(CCSC)NC(=O)/C=C/c1ccc(OC)cc1 (stereo not given)	0	1	43*	1
C[C@@H]1CN([C@@H](C)CO)C(=O)c2cc(NS(C)(=O)=O)ccc2O[C@@H]1CN(C)Cc1ccc(C(=O)Nc2ccccc2N)cc1	3	/	0	-2
CO[C@@H]1CN(C)C(=O)c2ccc(NS(C)(=O)=O)cc2OC[C@@H](C)N(S(C)(=O)=O)C[C@H]1C	0	-7	0	2
Cc1ccc(S(=O)(=O)N2CCN(C(=O)CCOc3cc(C)ccc3C)CC2)cc1	-1	-3	0	-117
